# From PubChem BioAssay (NCI)
# This is part of a sample that, as a whole, favours compounds with a hit. Of some 79,000 tested, about 15% had one in any assay. A number with no mark means an inactive call. Activity calls are given as the source filed them. Rule as the data show it: active = growth inhibition above about 70%; inactive = the rest.
# Key:
# [1] = NCI Yeast Anticancer Drug Screen. Data for the rad50 strain (AID 155);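 also: 0% = growth of vehicle-only cultures of the same strain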; conditions: S. cerevisiae rad50 strain growth inhibition; at 50.0 µM; hits give high values
# In short: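 Compounds were tested on a yeast strain with an engineered DNA damage repair alteration; the reported value is growth inhibition normalised to vehicle treatment.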
# [2] = NCI Yeast Anticancer Drug Screen. Data for the mec2-1 strain (AID 157); conditions: S. cerevisiae mec2-1 strain, at 50.0 µM, hits give high values
# In short: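 Yeast mec2-1 mutant treated with compound. Readout: growth inhibition vs vehicle controls.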
# [3] = NCI Yeast Anticancer Drug Screen. Data for the sgs1 mgt1 strain (AID 161);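 also: 0% = growth of cultures given vehicle only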; conditions: S. cerevisiae sgs1 mgt1 strain, at 50.0 µM, hits give high values
# In short: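 Read-out: growth inhibition vs vehicle controls. Cells: mutant yeast strain deficient in DNA damage repair.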
# [4] = NCI Yeast Anticancer Drug Screen. Data for the cln2 rad14 strain (AID 165);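 also: 0% = growth equal to vehicle treated cultures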; conditions: S. cerevisiae cln2 rad14 strain, at 50.0 µM, hits give high values
# In short: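 cln2 rad14 yeast strain; compound exposure; growth inhibition read vs vehicle controls.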
# [5] = NCI Yeast Anticancer Drug Screen. Data for the bub3 strain (AID 167); conditions: S. cerevisiae bub3 mutant strain, at 50.0 µM, hits give high values
# In short: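 Growth of a checkpoint-deficient yeast mutant is measured after compound exposure. Values represent inhibition relative to vehicle.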
# [6] = NCI Yeast Anticancer Drug Screen. Data for the mlh1 rad18 strain (AID 175); conditions: S. cerevisiae mlh1 rad18 strain growth inhibition; at 50.0 µM; hits give high values
# In short: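 Yeast w/ defined DNA-repair lesions; compound exposure; growth vs vehicle controls → % inhibition.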
SMILES,growth inhibition [1],growth inhibition [2],growth inhibition [3],growth inhibition [4],growth inhibition [5],growth inhibition [6]
Fc1cccc2nc(-c3ccccc3)cc(OCc3ccccc3)c12,0.9%,8.3%,-30.6%,-1%,11.8%,-3.4%
CC1=CC2(C)OC3C(=O)N(c4ccc(Cl)cc4)C(=O)C3C2N=C1 (configuration not stated),-7.65%,-22.9%,-24%,9.6%,-20.1%,-3.35%
CC(C)N(C(=O)C1C2CCC(CC2)C1C(=O)N(C(C)C)C(C)C)C(C)C (configuration not stated),2.4%,17.5%,11.3%,-0.9%,27.6%,20.7%
CCOC(=O)C1=C(C)N(NC(=O)Nc2ccccc2)C2(N)N(NC(=O)Nc3ccccc3)C(C)=C(C(=O)OCC)C12C(=O)OCC (configuration not stated),-28.1%,-44.5%,-42%,-20.7%,-7.6%,-15.8%
O=C(CCN1CCCCC1)c1cc(Cl)ccc1Cl,88.4% (active),68.4%,93.1% (active),62.5%,91% (active),80.2% (active)
CN1CCC(C[CH2][Sn]([c]2ccccc2)([c]2ccccc2)[c]2ccccc2)CC1,51.1%,99.3% (active),50.7%,63%,49%,57.5%
Cc1ccc2c(c1)[nH]c(=S)n2/C=C1\C(=O)Oc2ccccc2C1=O,-43.8%,-42.1%,-44.4%,-31.7%,-42%,-46%
O=C(O)/C=C/C(=O)Nc1cccc(C(F)(F)F)c1,-3.5%,0.35%,-17.5%,-6.85%,-15.7%,-9.7%
N=c1c2ccccc2nc2oc3ccccc3n12,48.8%,12%,7.7%,13.2%,24.9%,6.5%
COc1cccc(N2C(=O)c3c(c4[nH]c5ccccc5c4c4ccc(C(C)(C)C)cc34)C2=O)c1,-19.2%,-15.1%,-15.4%,18.3%,-34%,-12.1%
CNC(=O)NC1NC(=O)N(C)C1=O (configuration not stated),0.3%,-12.7%,-0.4%,-14.6%,-0.45%,-12.7%
Cc1cc(Cc2cc(C)c(NC(=O)C(=O)C3CCC4=C(SC5C=CC=CC5N4)C3=O)c(C(C)C)c2)cc(C(C)C)c1NC(=O)C(=O)C1CCC2=C(SC3C=CC=CC3N2)C1=O (configuration not stated),-15.8%,-13.6%,-8.1%,15.2%,15.3%,-28.1%
O=S(=O)(N/N=C/c1ccncc1)c1ccccc1,39.4%,16.9%,60.5%,41.1%,34.5%,50.5%
CCCCN(CCCC)C(=Nc1ccccc1)N(CCCC)CCCC,-13.2%,-3.4%,-23.8%,10%,-38.9%,-15.3%
C/C(=N/N=C(N)N)c1cnn(C(=N)N)c1C,15.3%,13.3%,18.2%,19.4%,20.9%,28.4%
Cc1cc(C)c(CCl)c(C)c1CCl,0.9%,2%,-9.1%,-57.5%,5.75%,10.2%
O=[N+]([O-])c1ccc(F)c(Cl)c1F,15.8%,-6.65%,-2.15%,-20.9%,-12.7%,-3.45%
COC(=O)CC1(C(=O)OC)Oc2ccc(Br)cc2C(=O)N1c1cccc(Cl)c1Cl (configuration not stated),52.4%,13.8%,46.5%,40.6%,52.9%,54.1%
O=c1[nH]nc(Cc2ccc(Cl)cc2)n1O,3.3%,5.3%,0.1%,-26.6%,-13.5%,1.65%
O=c1ccc(O)c[nH]1,12.3%,18.8%,34.7%,9.95%,2.8%,16.1%
O=C1NC(=O)C2C3CCC(C3)C12 (configuration not stated),13.6%,-6.15%,-7.65%,-41.8%,4.65%,0.4%

SMILES,growth inhibition [1],growth inhibition [2],growth inhibition [3],growth inhibition [4],growth inhibition [5],growth inhibition [6]
CCCC[n+]1cccc(C(=O)c2ccccc2)c1,15.7%,-6.6%,0.7%,2.75%,2.35%,8.85%
OCC1CSCC1CO (configuration not stated),8.6%,12.8%,-4.7%,15.3%,11.7%,3.5%
NC(=O)N/N=C/c1ccc([N+](=O)[O-])s1,-29.6%,-0.8%,1.8%,-39%,-6.9%,-8.5%
NC(N)=NCCCC(O)C(=O)O (configuration not stated),-10.6%,-11.8%,-6.85%,-2.95%,2.25%,0.85%
O=C(Cl)Cc1ccccc1[N+](=O)[O-],14.5%,14.6%,12.4%,6.55%,-20.4%,12.9%
COc1ccc2c(ccc3nc(C)[nH]c(=O)c32)c1,5.3%,-5.35%,2.95%,-30.2%,-10.6%,-6.3%
Clc1ccc(N=C2CCCCC2)cc1,12.4%,-12.5%,-0.2%,8.45%,-18.2%,1.9%
CN(C)c1nc(N/N=C\C(O)C(O)C(O)C(O)CO)nc(N(C)C)n1 (configuration not stated),-1.55%,2.45%,-7.1%,1.15%,32.1%,9%
Cn1c(=O)c2[nH]c(NCc3ccccc3)nc2n(C)c1=O,27.4%,-3.9%,0.7%,-35.2%,0.4%,-0.2%
O=C1Nc2noc(=O)nc2NO1,13.1%,4.8%,-0.35%,-2.5%,-22.4%,-18.5%
CC1(C)C2CCC3CC(CCC#N)CCC3C21C#N (configuration not stated),-32.2%,-11.2%,-8.8%,-34.5%,-37.8%,-23.1%
C[C@H](C(O)CC(=O)C(C)(C)O)[C@H]1CC[C@@]2(C)[C@@H]3CC[C@H]4C(C)(C)[C@@H](OC5OC(COC6OC(CO)C(O)C(O)C6O)C(O)C(O)C5O)CC[C@]4(C)C3=CC[C@]12C (some centres not stated),-12.7%,-19.3%,-20.2%,-0.05%,-23.4%,-75.8%
CCOC(=O)C(CC)(C(=O)OCC)C(C)C,15.6%,30.4%,-17.9%,-28.1%,-9.95%,-6.8%
CC1=COCCO1,-9.9%,-9.35%,-9.35%,6.85%,12.7%,0.5%
Cc1cccc(Cl)c1NC(=O)C(Cl)Cl,6.35%,9.75%,8%,4.55%,17.3%,14.9%
CNC(=O)N(Cl)c1ccc(Cl)cc1,5.45%,12.9%,1.9%,-26.6%,7.45%,-0.25%
O=C(Cc1ccccc1)Nc1ccccc1,17.9%,-21.1%,2.45%,-0.3%,-7.55%,17.9%
CC[N+](CC)(CC)CCCC[P+](CC)(CC)CC,15.8%,-9.15%,8.8%,9.9%,10.2%,13.7%
CN1CCC/C1=C/C(=O)c1ccccc1[N+](=O)[O-],2.9%,-0.1%,-0.65%,-28.3%,9.6%,-11.7%
O=C(OCc1ccccc1)C1CC1 (tested in a mixture with another compound),12.1%,14.8%,15.4%,6.1%,20.8%,25.2%
Cn1c(=O)c2c(ncn2CCN2CCNCC2)n(C)c1=O,13.8%,-12.8%,0.2%,-37.5%,25.4%,3.9%
